# Most compounds without a hit are left out; they make up all but 10% or so of the library.
# BAZ2B inh: qHTS Assay for Inhibitors of BAZ2B; Bromodomain adjacent to zinc finger domain protein 2B (Homo sapiens), Q9UIF8; AlphaScreen BAZ2B-H3K14Ac peptide displacement; Potency, µM (titrated, usually from 114 µM), actives largely listed as inhibitors; 360,000 tested, 4.4% active; also: nearly all actives have a fitted effect of over 60% in size
#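 Multi-concentration screen (max 110 uM) measuring displacement of acetylated histone H3 peptide from BAZ2B by AlphaScreen, using 50 nM protein, 50 nM peptide and 10 ug/mL streptavidin donor plus Ni-chelate acceptor beads.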
# HP1b chromo inh: HTS for Inhibitors of HP1-beta Chromodomain Interactions with Methylated Histone Tails; 390,000 tested, 0.56% active; Potency, µM (doses to about 114 µM), hits mostly inhibitors; AlphaScreen HP1-beta / biotin-H3K9me3 peptide binding; Chromobox protein homolog 1 (Homo sapiens), P83916; AID 540317, 2011; also: nearly all actives have a fitted effect of over 70% in size
#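 Compound inhibition of the preformed complex between 50 nM HP1-beta and 50 nM biotinylated H3K9me3 peptide was read by AlphaScreen. Buffer was PBS pH 7.4 with 0.01% Tween-20. Incubations ran 30 min at room temperature, with 10 ug/mL donor/acceptor beads.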
# GLS inh: qHTS for Inhibitors of Glutaminase (GLS); 410,000 tested, 0.21% active; Potency, µM (highest dose often 45.5 µM), actives largely listed as inhibitors; GLS enzymatic activity, qHTS titration
#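 Enzyme dispensed in phosphate buffer (45 mM, pH 8.2, 0.02% Tween-20), compounds pinned in, then 1 mM L-glutamine solution and the glutamate oxidase–HRP–Amplex Red mix added; fluorescence read immediately and again after 30 min at room temperature.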
# G9a inh: qHTS Assay for Inhibitors of Histone Lysine Methyltransferase G9a; 350,000 tested, 8.8% active; G9a H3K9 monomethylation, AlphaScreen, 2 h; AID 504332, 2011; Potency, µM (top dose mostly 102 µM), usual class: inhibitors; also: nearly all actives have a fitted effect of over 75% in size
#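 AlphaScreen detection with an anti-monomethyl H3K9 antibody quantified product after a 2 h room-temperature reaction containing 500 nM biotinylated H3K9 peptide, 20 µM SAM and 20 nM enzyme, which had been preincubated 15 min with compound.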
# JMJD2A Tudor: qHTS Assay for Inhibitors of JMJD2A-Tudor Domain. AlphaScreen JMJD2A-Tudor / H3K4me3 peptide binding. Lysine-specific demethylase 4A (Homo sapiens), O75164. 390,000 tested, 4.4% active. Potency, µM (doses to about 114 µM), hits mostly inhibitors; also: nearly all actives have a fitted effect of over 50% in size
# Numbers stand for hits; – = inactive; ? = inconclusive; · = no result shown; [ ] = remark or other dose. Calls follow the shape of the dose curve; as a rule, active = well fitted curve in the direction sought with a large enough effect; inconclusive = small, poorly fitted or top-dose-only effect, or another doubt; inactive = no such curve, though single readings can be large; an effect the other way counts as inactive or inconclusive.
SMILES,BAZ2B inh,HP1b chromo inh,GLS inh,G9a inh,JMJD2A Tudor
COCCCNC(=O)Cn1cc(C(C)=O)c2ccccc21,–,–,–,–,–
O=C(O)CN1C(=O)CC(Cc2ccc(Cl)cc2)C1=O (centres undefined),–,–,–,–,–
CCOC(=O)c1c(NC(=O)C2CCCO2)sc(C)c1C (centres undefined),–,–,–,–,–
CC(OCC(O)CN(C)CCOc1ccccc1)c1ccc(Cl)cc1 (centres undefined),?,?,–,?,3.5µM
Cc1ccccc1NC(=O)Cc1nc(COC(=O)CCOc2ccccc2)cs1,–,–,–,–,–
CCOC(=O)c1c(-c2ccc(C)cc2)csc1NC(=O)c1ccc(C(C)(C)C)cc1,–,–,–,–,–
Cc1ccc(-n2c(Cn3c(C)nc4ccccc43)n[nH]c2=S)cc1,–,–,–,10µM,8.9µM
CC(N=Cc1cc([N+](=O)[O-])ccc1O)c1ccccc1 (centres undefined),·,–,–,–,–
COc1ccc(CN(C)C(=O)Cn2cnc(C(=O)Nc3ccc(C)c(C)c3)n2)cc1OC,·,–,–,·,–
CC(C)(C)S(=O)(=O)c1cnc(-c2ccccn2)nc1N,79µM,–,–,·,?
C/C(CCc1oc2ccc(Cl)cc2c1-c1ccc(C)o1)=N\O,?,?,–,?,89µM
Cc1cccc(NC(=O)Cc2ccc(F)cc2)c1,–,–,–,–,–
Cc1cc(C)n(CCO)c(=O)n1,?,–,–,–,?
CCOC(=O)N1CCC(N2Cc3cccc(C(=O)Nc4ccc(N(CC)CC)cc4C)c3C2=O)CC1,14µM,?,–,10µM,25µM
Cc1ccc(NC(=O)CC2OC(=O)c3ccccc32)cc1S(=O)(=O)N1CCCCCC1 (centres undefined),–,–,–,?,–
CN1/C(=C/C=C(C#N)C#N)C(C)(C)c2ccccc21,–,–,–,·,–
Cc1ccc(-c2cn(CCN)c(-c3ccncc3)n2)cc1,?,–,–,–[2.33 µM],?
O=C(O)CCCCCNS(=O)(=O)c1ccc2c3c(cccc13)C(=O)N2,–,–,–,79µM,–
COc1cc(C2C(C#N)=C(N)Oc3c2oc(CO)cc3=O)cc(OC)c1OC (centres undefined),–,–,–,?,7.1µM
O=C(NCCc1ccccc1)c1ccc2c(=O)[nH]c3c(C(=O)NCC4CCCO4)sc(=S)n3c2c1 (centres undefined),35µM,?,–,–[0.501 µM],45µM
Cn1cnnc1SC1CCCCC1NS(=O)(=O)c1ccc(Cl)cc1 (centres undefined),?,–,–,13µM,–
CCOc1ccc2nc(NC(=O)c3ccoc3C)sc2c1,–,–,–,–,–
CCCN(C)C1CN(Cc2cn(CCCOC)nn2)S(=O)(=O)C1 (centres undefined),·,·,–,·,·
CSc1ccc(CN2CCN(C(=O)CC(C)C)CC2)cc1,79µM,?,–,–[0.501 µM],20µM
CC(=O)Nc1ccc2nc(NC(=O)COc3ccccc3Cl)sc2c1,–,–,–,–,–
SMILES,BAZ2B inh,HP1b chromo inh,GLS inh,G9a inh,JMJD2A Tudor
CC(C)CC(=O)Nc1ccc(Oc2ccc(NC(=O)CC(C)C)cc2)cc1,–,–,–,–,–
COc1cc(OC)cc(C(=O)n2cnnc2N)c1,–,–,–,45µM,–
CCN1C(=O)S/C(=C/c2c(OCc3ccc(C(=O)O)cc3)ccc3ccccc23)C1=O,?,–,–,50µM,?
Nc1c(C(=O)O)sc2nc(-c3ccccc3)c3c(c12)CCCC3,–,–,–,6.31µM,–
O=C(c1cc([N+](=O)[O-])ccc1Cl)N1CCN(Cc2ccccc2)CC1,–,–,–,70.8µM,–
O=C(CSC1=NC(=O)C(Cc2ccccc2)C(=O)N1)Nc1ncccn1 (centres undefined),–,·,·,79µM,·
CCOC(=O)COn1c(=O)c(-c2ccco2)[n+]([O-])c2ccccc21,?,–,–,10µM,–
CC(=O)N(CC1CCCO1)c1nnc(-c2ccccn2)s1 (centres undefined),50µM,–,–,56µM,–
C=C(C)C(=O)Nc1cccc(C2=NOC3(C2)C[C@@H](C(N)=O)N(C(=O)C(=C)C)C3)c1 (some centres undefined),5µM,8.9µM,–,?,7.9µM
CC(=O)N1CCc2cc(C(=O)CN3CCCN(Cc4ccc(F)cc4)C3)ccc21,–,·,·,45µM,·
CC(C)c1ccc(Nc2nc(CC(=O)O)cs2)cc1,–,–,–,40µM,–
COc1ccc(S(=O)(=O)NC(Cc2ccccc2)C(=O)O)cc1 (centres undefined),–,–,–,–,–
O=C(COC(=O)/C=C/c1ccc(F)cc1)NCc1ccco1,–,–,–,–,–
O=C(Nc1cnccc1C(F)(F)F)NC1CCCCC1,–,–,–,–,–
Cc1nnc(-c2ccc(Cl)cc2)[nH]c1=O,–,–,–,–,–
COc1ccc2cc(/C(C)=N/NC(=S)Nc3cc(S(=O)(=O)N4CCOCC4)ccc3N3CCOCC3)ccc2c1,–,·,·,–,·
CCN(CC)CCCNC(=O)c1ccc2c(c1)sc1nc(-c3ccc(C)cc3)cn12,40µM,–,–,11µM,?
COc1ccc(C(=O)N2CCN(Cc3ccccc3C(F)(F)F)CC2)cc1,?,?,–,20µM,25.1µM
Cc1ccc(/C=N/Nc2nncn2N)cc1,–,–,–,–[2.33 µM],–
CCn1c(SCC(=O)N/N=C/C=C/c2ccco2)nc2ccccc21,45µM,–,–,6.3µM,?
CNCCOc1ccccc1OC(C)C,?,–,–,17.8µM,2.24µM
Fc1ccc(Nc2ccnc(-c3ccccc3C(F)(F)F)n2)cc1,·,·,·,–[0.501 µM],·
O=C(Nc1ccc(Cl)c(NC(=O)c2cccs2)c1)c1ccco1,–,–,–,56µM,–
COc1ccc(NC(=S)N/C(=N/S(=O)(=O)c2ccc(C)cc2)c2ccccc2)cc1,–,–,–,?,–
COC(=O)/C=C1\N/C(=N\c2nc(C)cc(C)n2)N(c2ccc(C)c(C)c2)C1=O,–,–,–,?,28µM
Cc1cc2c(NC(=O)Nc3ccc(F)cc3)cccc2nn1,–,–,–,50.1µM,–
O=C(NC(=S)Nc1ccc(S(=O)(=O)Nc2nccs2)cc1)c1ccccc1F,?,?,–,10µM,?
Cc1ccc(S(=O)(=O)N2CCC(C(=O)N[C@@H](C)C(=O)Nc3ccc4c(c3)OCO4)CC2)cc1,–,–,–,–,–
C[C@@H]1CN([C@@H](C)CO)C(=O)c2cc(NC(=O)c3ccncc3)ccc2O[C@@H](C)CCCCO[C@@H]1CN(C)C(=O)Cc1ccccc1,·,·,–,·,·
Cc1nc2c(nnn2Cc2ccccc2Cl)c(=O)[nH]1,–,–,–,–[0.501 µM],–

# Compound activity as filed in PubChem BioAssay.
